Assay outcomes as filed in PubChem BioAssay.
This is a sample that favours compounds with a hit; in the whole collection about 31% have one here.
CYP2C19 act = cytochrome P450 2C19 (human) activation. P33261. recombinant CYP2C19, luciferin-H EGE luminescence; hits give high values; 0 = fully inhibited enzyme, 1 = untreated enzyme. activation factor at 5 µM. 96,000 tested, under 10 active. AID 1025;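 active = activation factor of at least 2 at 5 µM in the primary screen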;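 note: 0 = wells with 2.5 mM tranylcypromine and 1 = vehicle-only wells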
CYP2C9 activ = activators of human CYP2C9. AID 1024. P11712. activation factor at 5 µM. actives 1.4% (n = 96,000). recombinant CYP2C9, luciferin-H conversion, luminescence; hits give high values; factor 1 = untreated enzyme, 0 = blocked;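 active = activation factor of 2 or more for CYP2C9 at a 5 µM dose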;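 note: 0 = sulfaphenazole-blocked wells and 1 = vehicle-only wells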
Target sequence (P11712 whole entry, looked up): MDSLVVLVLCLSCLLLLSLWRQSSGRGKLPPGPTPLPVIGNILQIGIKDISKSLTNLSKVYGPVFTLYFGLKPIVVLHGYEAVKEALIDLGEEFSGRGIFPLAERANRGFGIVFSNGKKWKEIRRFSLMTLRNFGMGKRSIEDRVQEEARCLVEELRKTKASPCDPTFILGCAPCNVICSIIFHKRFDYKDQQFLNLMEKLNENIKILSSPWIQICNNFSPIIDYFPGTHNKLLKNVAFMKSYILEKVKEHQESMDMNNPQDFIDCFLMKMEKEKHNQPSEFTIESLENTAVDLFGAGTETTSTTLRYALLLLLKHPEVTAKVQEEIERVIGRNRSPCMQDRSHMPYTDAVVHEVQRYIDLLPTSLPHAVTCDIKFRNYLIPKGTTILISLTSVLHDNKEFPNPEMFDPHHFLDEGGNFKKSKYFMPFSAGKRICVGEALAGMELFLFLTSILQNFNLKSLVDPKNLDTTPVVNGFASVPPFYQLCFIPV
PLAP activator = activates human placental alkaline phosphatase; activation fold at 20 µM; purified PLAP enzyme, luminescent substrate read-out; hits give high values; AID 696; actives 1.2% (n = 96,000); in the data active = activation fold above about 2
CYP2C9 inhib = human CYP2C9 inhibition | inhibition, % at 5 µM | actives 20% (n = 96,000) | CYP2C9 Supersomes, luciferin-H conversion, luminescence | P11712 | AID 777;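 active = blocking of liver enzyme CYP2C9 beyond about 50% at 5 µM, limit read from the data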
CYP2C19 inhib = human CYP2C19 inhibition | actives 21% (n = 96,000) | CYP2C19 Supersomes, luciferin-H EGE luminescence, 30 min | AID 778 | inhibition, % at 5 µM | P33261;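 active = CYP2C19 inhibition above a set limit at 5 µM in the primary screen, cut at about 50% in these data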;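 note: plate controls were negative control wells for no effect and 2.5 mM tranylcypromine positive control for full effect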
Starred values were filed as active, the others as inactive.

SMILES	CYP2C19 act	CYP2C9 activ	PLAP activator	CYP2C9 inhib	CYP2C19 inhib
CCOC(=O)c1c(N)sc(C(N)=O)c1C	0.9	0.8	1	21	7
COc1ccc(CCN2C(=O)c3[nH]nc(-c4ccccc4O)c3C2c2ccccc2)cc1OC (centres undefined)	1	1	0.8	-4	-2
Cc1ccnc(NS(=O)(=O)c2ccc(NC(=O)C34CC5CC(CC(C5)C3)C4)cc2)n1	1	0.9	0.9	12	-4
Cc1ccc(OCCSc2ncnc3nc[nH]c23)cc1	0.3	0.5	2.4*	54*	73*
Cc1nc2nc(-c3ccc(Cl)cc3)cn2nc1C	0.4	1	0.7	2	56*
N#Cc1cc2c(nc1SCC(=O)N1CCCCC1)CCCC2	1.1	0.5	1.2	47	-9
CCOc1ccc(C(=O)NCc2ccncc2)cc1OCC	0.6	0.5	1.1	49	40
CC(Oc1ccc(Cl)cc1Cl)C(=O)Nc1ccc2oc(-c3ccncc3)nc2c1 (centres undefined)	0.4	0.4	1.1	61*	55*
O=C(CCS(=O)(=O)c1cccs1)NC1CCCCCC1	0.9	1	0.9	-1	12
O=C(CC1NC(=O)NC1=O)Nc1cccc2ccccc12 (centres undefined)	1	0.9	1	5	3
NC(=O)CNC(=O)[C@@H]1CC2(CC(c3ccccc3)=NO2)CN1C(=O)c1ccc(Br)cc1 (some centres undefined)	1	0.9	1.4	10	2
CC1(C)CC2CC(C)(CN2C(=O)COc2cccc3ccccc23)C1 (centres undefined)	1	1.6	0.8	-57	2
O=C(Cn1c(=O)c2c(ncn2Cc2ccccc2)n(Cc2ccccc2)c1=O)N1CCc2ccccc21	0.6	0.7	1.6	27	42
COc1ccc(NC(=O)c2cccc(NC(=O)C3C4CC5OC(=O)C3C5C4)c2)c(OC)c1 (centres undefined)	1	1	0.9	5	-4
Cc1nn(-c2ccccc2)c(C)c1/C=N/NC(=O)c1cc(C2CC2)[nH]n1	0.4	0.4	0.9	58*	60*
CC(NC(=O)C1CC2CCCC(C1)C2=O)c1ccccc1 (centres undefined)	0.9	1.1	1.2	-9	10
Cc1ccc2c(c1)nnn2C1CCN(C(=O)NC23CC4CC(CC(C4)C2)C3)CC1	0.5	1	0.9	3	55*
O=C1NCCCC1C(=O)Nc1ccccn1 (centres undefined)	1	1	1	2	3
COc1ccc(C(O)c2nccn2Cc2ccccc2)cc1 (centres undefined)	0.4	0.9	1	7	56*
C=Cn1c(N2CCOCC2)nc2c1c(=O)[nH]c(=O)n2C	1.1	1.1	0.8	-10	-11
CN(C)c1ccc(CN2CCCCC2)cc1	0.7	1	0.9	-3	31
CCN(CCO)c1cc(Cl)nc(SC)n1	1.1	1.9	1	-90	-7
Cc1ccc2nc(CSc3nnc(Cc4cccs4)n3C3CCCCC3)cc(=O)n2c1	0.3	0.5	1.8	52*	71*
COCCNC(=O)c1c(N)n(CCC2=CCCCC2)c2nc3ccccc3nc12	0.1	0	1.9	96*	92*
CCOC(=O)c1ccc(NC(=O)CSc2nc3c(c(=O)n2-c2ccccc2OC)SCC3)cc1	0.7	0.6	1.6	41	32
SMILES	CYP2C19 act	CYP2C9 activ	PLAP activator	CYP2C9 inhib	CYP2C19 inhib
Cc1ccc(S(=O)(=O)Cn2nnnc2CN2CCCC3(CCCCC3)C2)cc1	0.1	0.2	1.2	83*	93*
COC(=O)Nc1ccc(Oc2ccccc2)cc1	0.2	0.9	0.9	8	78*
COc1ccc(OC)c(C2CC(=O)N3CN(c4cccc(Cl)c4C)CSC3=C2C#N)c1 (centres undefined)	0.7	0	1.1	97*	31
CCOc1ccc(CNC(=O)NS(=O)(=O)c2ccc(OC)cc2)cc1	1.1	1	1.1	2	-8
COc1ccc(OC(C)C(=O)N2CCc3ccccc3C2)cc1 (centres undefined)	0.5	0.8	0.9	23	52*
COc1ccc(C(=O)NCCc2nnc(SCC(=O)Nc3ccccc3)n2C)cc1	0.9	0.6	1	37	12
CCCOC(=O)c1c(N)sc2c1CCC2	0.6	0.5	1.6	50*	43
COCCn1nnnc1C(c1ccc(OC)c(OC)c1)N1CCc2ccccc21 (centres undefined)	0.3	0.3	1.2	69*	74*
CCCCNC(=O)c1sc2ncnc(N3CCc4ccccc4C3)c2c1C	0.8	0.1	0.8	94*	18
O=C(CSc1ncn[nH]1)NCCOc1ccccc1	0.6	0.9	0.9	11	39
CCOC(=O)CCCNC(=O)COC(=O)c1ccc(O)cc1	1.1	2.6*	1.1	-164	-13
Cc1nc(SCC(C)C)[nH]c(=O)c1Cc1ccccc1	0.4	1.1	0.9	-7	59*
COCc1cc(C)nc2sc(C(=O)N3CCCCC3)c(N)c12	0.9	0.8	1.3	20	12
OCCNc1nc(Nc2ccccc2)nc(Nc2ccccc2)n1	0.8	0.3	1.2	66*	20
O=C(Nc1ccccc1)C1CCN(c2nccs2)CC1	0.2	0.7	0.9	30	85*
CC(C)OC(=O)CSc1nnc(-c2ccncc2)n1N	0.1	0.4	1	56*	86*
COCCn1c(SCC(=O)Nc2nnc(C)s2)nnc1-c1c[nH]c2ccccc12	0.8	0.5	1.3	51*	19
c1ccc(COc2cccc(CNn3cnnc3)c2)cc1	0.5	0.9	0.9	9	50*
CCOC(=O)c1oc2ccccc2c1N	0.1	0.8	1	19	87*
Cc1ccc(S(=O)(=O)N2CCC(C(=O)NCCc3ccc(S(N)(=O)=O)cc3)CC2)cc1	0.9	1	0.9	-4	9
O=C(CN1C(=O)c2ccccc2C1=O)Nc1ccc2c(c1)OCO2	0.9	0.7	1	28	5
CCCCCC(=O)Nc1nc(C)c(-c2csc(Nc3cc(OC)ccc3OC)n2)s1	0.8	0.4	1.2	55*	19
CCOC(=O)C(NS(=O)(=O)c1ccc(Br)cc1)C(C)C (centres undefined)	0.1	0.8	0.9	16	89*
Cc1ccsc1C(=O)OC1CCOC1=O (centres undefined)	1.1	2.3*	1.1	-127	-7
O=C(c1cc(-c2cccc(O)c2)on1)N1CCOCC1	0.4	1.2	1	-17	59*
CC(C)CNc1nnnc2c1sc1nc(N3CCOCC3)c3c(c12)CC(C)(C)SC3	0.7	0.2	1.1	81*	34
CCOc1ccc(CN2CCNC(=O)C2CC(=O)OC)cc1 (centres undefined)	1.2	1.1	1.1	-12	-15
CCc1ccc(CCC(=O)Nc2ccc(C)cc2C)o1	0.2	1.3	1.1	-30	79*
CC(C)COP(=O)(c1ccc(N(C)C)cc1)C(O)c1ccccc1F (centres undefined)	0.5	0.9	1.1	10	50
CCNC(=O)c1oc2c(c1C)C(=O)CC(C)(C)C2	0.9	0.9	0.8	13	12
